17 compounds from PubChem BioAssay (NCATS) can be followed below.

Test [1] in a line: Quantitative High-Throughput drug screen in 47 multiple myeloma cell lines against the NCATS MIPE library collection: JIM3_ECACC cell viability assay (AID 1918963; also: nearly all actives have a fitted effect of over 35% in size; also: potency is read from the fitted curve at half-maximal effect). An outline of the steps: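 Primary qHTS used for cherry-picking: cells at 500/well, library compounds for 48 h (37C, 5% CO2), luminescent ATP assay.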
A short description of test [2]: Quantitative High-Throughput drug screen in 47 multiple myeloma cell lines against the NCATS MIPE library collection: INA6_PLB cell viability assay (AID 1918965; also: nearly all actives have a fitted effect of over 55% in size; also: potency is read from the fitted curve at half-maximal effect). An outline of the steps: (§1)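 We plated 500 myeloma cells per well, pinned in MIPE 4.0 compounds, and incubated for 48 hours at 37C. ATP was then quantified with CellTiter-Glo, with DMSO and media-only wells defining 100% and 0%.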

Test [3] can be described thus: Quantitative High-Throughput drug screen in 47 multiple myeloma cell lines against the NCATS MIPE library collection: H1112_PLB cell viability assay (AID 1918967; also: nearly all actives have a fitted effect of over 30% in size; also: potency is read from the fitted curve at half-maximal effect). A digest of the protocol:
(§2)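 CellTiter-Glo ATP luminescence gave viability after 48 h compound treatment at 37C of 500 multiple myeloma cells per well. Normalisation used DMSO-only wells as 100% and media-only wells as 0% viability; primary qHTS of approved and investigational drugs.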

The nature of test [4]: Quantitative High-Throughput drug screen in 47 multiple myeloma cell lines against the NCATS MIPE library collection: Karpas25_ECACC cell viability assay (AID 1918968; also: nearly all actives have a fitted effect of over 35% in size; also: potency is read from the fitted curve at half-maximal effect). An outline of the steps: as §2
A short description of test [5]: Quantitative High-Throughput drug screen in 47 multiple myeloma cell lines against the NCATS MIPE library collection: KMS26_JCRB cell viability assay (AID 1918975). Also: nearly all actives have a fitted effect of over 45% in size. Also: potency is read from the fitted curve at half-maximal effect. A digest of the protocol:
(§3)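 Inhibition of cell viability is measured here. Each line was plated at 500 cells per well, treated with MIPE 4.0 drugs, kept 48 hours at 37C, then assayed for ATP content by CellTiter-Glo luminescence.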

Test [6] can be described thus: Quantitative High-Throughput drug screen in 47 multiple myeloma cell lines against the NCATS MIPE library collection: MOLP8_DSMZ cell viability assay (AID 1918977). Also: nearly all actives have a fitted effect of over 45% in size. Also: potency is read from the fitted curve at half-maximal effect. An outline of the steps:
(§4)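 Plated at 500 cells per well, myeloma lines received MIPE 4.0 compounds by pin tool. Following 48 h culture at 37 °C, CellTiter-Glo luminescence gave viability relative to DMSO and media-only controls.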

Test [7] can be described thus: Quantitative High-Throughput drug screen in 47 multiple myeloma cell lines against the NCATS MIPE library collection: NCIH929_DSMZ cell viability assay (AID 1918978). Also: nearly all actives have a fitted effect of over 35% in size. Also: potency is read from the fitted curve at half-maximal effect. A digest of the protocol:
as §4

Test [8] is described as follows: Quantitative High-Throughput drug screen in 47 multiple myeloma cell lines against the NCATS MIPE library collection: MM1S_ATCC cell viability assay (AID 1918980). Also: nearly all actives have a fitted effect of over 45% in size. Also: potency is read from the fitted curve at half-maximal effect. A digest of the protocol: as §4
The nature of test [9]: Quantitative High-Throughput drug screen in 47 multiple myeloma cell lines against the NCATS MIPE library collection: MM1R_ATCC cell viability assay (AID 1918981). Also: nearly all actives have a fitted effect of over 35% in size. Also: potency is read from the fitted curve at half-maximal effect. A digest of the protocol: as §4
The nature of test [10]: Quantitative High-Throughput drug screen in 47 multiple myeloma cell lines against the NCATS MIPE library collection: JJN3_DSMZ cell viability assay (AID 1918966; also: nearly all actives have a fitted effect of over 50% in size; also: potency is read from the fitted curve at half-maximal effect). An outline of the steps: as §2
Test [11] is described as follows: Quantitative High-Throughput drug screen in 47 multiple myeloma cell lines against the NCATS MIPE library collection: KMS27_JCRB cell viability assay (AID 1918970). Also: nearly all actives have a fitted effect of over 30% in size. Also: potency is read from the fitted curve at half-maximal effect. The conditions noted are these: KMS27 myeloma cells, CellTiter-Glo ATP viability, 48 h; viability (% of DMSO): at 45.8 µM (top of the series). An outline of the steps:
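CellTiter-Glo luminescence after 48 h drug exposure at 37 °C; 500 cells/well, 1536-well format, pin-tool compound addition; DMSO = 100%, media-only = 0% viability.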

The nature of test [12]: Quantitative High-Throughput drug screen in 47 multiple myeloma cell lines against the NCATS MIPE library collection: KMS12PE_JCRB cell viability assay (AID 1918972). Also: nearly all actives have a fitted effect of over 30% in size. Also: potency is read from the fitted curve at half-maximal effect. An outline of the steps:
as §1

Test [13] can be described thus: Quantitative High-Throughput drug screen in 47 multiple myeloma cell lines against the NCATS MIPE library collection: OCIMY1_PLB cell viability assay (AID 1918979). Also: nearly all actives have a fitted effect of over 35% in size. An outline of the steps:
as §4

The nature of test [14]: Quantitative High-Throughput drug screen in 47 multiple myeloma cell lines against the NCATS MIPE library collection: JIM1_ECACC cell viability assay (AID 1918964; also: potency is read from the fitted curve at half-maximal effect). A digest of the protocol:
as §2

Test [15] is described as follows: Quantitative High-Throughput drug screen in 47 multiple myeloma cell lines against the NCATS MIPE library collection: KMS12BM_JCRB cell viability assay (AID 1918971). Also: nearly all actives have a fitted effect of over 35% in size. Also: potency is read from the fitted curve at half-maximal effect. An outline of the steps:
as §3

Test [16] is described as follows: Quantitative High-Throughput drug screen in 47 multiple myeloma cell lines against the NCATS MIPE library collection: KMS20_JCRB cell viability assay (AID 1918973). Also: nearly all actives have a fitted effect of over 45% in size. Also: potency is read from the fitted curve at half-maximal effect. A digest of the protocol: as §2
Test [17] can be described thus: Quantitative High-Throughput drug screen in 47 multiple myeloma cell lines against the NCATS MIPE library collection: MMM1_PLB cell viability assay (AID 1918976). An outline of the steps: as §4

Each structure is given as a SMILES string. Inconclusive results are not listed. A number with no mark means an inactive call. The source made the active and inactive calls. Calls follow the shape of the dose curve; as a rule, active = well fitted curve in the direction sought with a large enough effect; inconclusive = small, poorly fitted or top-dose-only effect, or another doubt; inactive = no such curve, though single readings can be large; an effect the other way counts as inactive or inconclusive. Positions of bridges follow the written chain, without caps; N, C: chain ends. Non-standard residues stand in square brackets, D forms with d. Residues, ends and D or L forms follow the SMILES beside them. ξ: configuration not given here. *: point of attachment. Octanoyl(6-Me) = CCC(C)CCCCC(=O)*; ξThr(3R) = C[C@@H](O)C(N)C(=O)O; dDab = NCC[C@@H](N)C(=O)O; Dab = NCC[C@H](N)C(=O)O

With `Cn1cc(-c2ccc3ncc(Cc4ccc5ncccc5c4)n3n2)cn1`, the Potency is 16600 nM (active) in test [1] and 13200 nM (active) in test [2]. Moreover, the Potency entry in test [3], in [4], in [5], in [6], in test [7] and in test [8] was “inactive” throughout. Besides, the Potency entry in test [9] is “inactive”.
On to `Nc1nc(=O)n([C@H]2C[C@H](O)[C@@H](CO)O2)cc1F`, for which the Potency in test [1] was 1320 nM (active); in [2] it was 29.6 nM (active); in [11], 41.8 nM (active); in test [12], 59 nM (active); in test [7], 16600 nM (active); in test [8], 7.4 nM (active). The Potency result in test [10], in [3], in test [4], in test [5], in [13] and in [9] was “inactive” throughout.
Turning to `COc1ccc2cc([S+]([O-])Cc3ncc(C)c(OC)c3C)nc2c1`, the Potency result in [1], in [14], in [10], in [3], in test [15] and in test [16] was “inactive” in each case. The Potency result in test [7], in test [13], in test [8] and in test [9] was “inactive” each time. In test [4], the Potency is 16600 nM (active).
For the compound `CCC(C)CCCCC(=O)N[C@@H](CCN)C(=O)NC(C(=O)N[C@H](CCN)C(=O)N[C@@H]1CCNC(=O)C([C@@H](C)O)NC(=O)[C@@H](CCN)NC(=O)[C@@H](CCN)NC(=O)[C@@H](CC(C)C)NC(=O)[C@H](Cc2ccccc2)NC(=O)[C@H](CCN)NC1=O)[C@@H](C)O` (stereo partly drawn) ({Octanoyl(6-Me)}-[Dab][ξThr(3R)][dDab][dDab][Dab]F[dL][dDab][dDab][ξThr(3R)]; lactam 4-C), the Potency result in test [1], in test [14], in test [10], in test [11], in test [12] and in [16] was “inactive” throughout. Moreover, the Potency entry in test [6], in [7] and in test [9] was “inactive” in each case.
Take `Cc1cnc(Nc2ccc(CN3CCOCC3)cc2)nc1Nc1cccc(S(=O)(=O)NC(C)(C)C)c1`: the Potency is 2640 nM (active) in test [1]; 372 nM (active) in [2]; 6620 nM (active) in [10]; 3320 nM (active) in test [3]; 1320 nM (active) in test [4]; 3320 nM (active) in [15]. In addition, the Potency in test [16] is 2640 nM (active); in [5], 13200 nM (active); in test [17] it was 10500 nM (active); in [6], 2090 nM (active); in test [7] it was 1660 nM (active); in test [9], 4690 nM (active).
As to `COC(=O)C1C2CC3c4[nH]c5cc(OC)ccc5c4CCN3CC2CC(OC(=O)c2cc(OC)c(OC)c(OC)c2)C1OC` (stereo not given), the Potency in test [1] was 26400 nM (active); in test [3], 16600 nM (active); in [4], 23500 nM (active); in test [12], 18700 nM (active); in test [17] it was 20900 nM (active); in [8], 14800 nM (active). Besides, the Potency in test [9] is 13200 nM (active). In test [5], the Potency entry was “inactive”.
Regarding `CN(N=O)C(=O)N[C@H]1C(O)OC(CO)[C@@H](O)[C@H]1O` (stereo not given in full), the Potency result in test [1], in test [3], in [4], in test [16], in [6] and in [7] was “inactive” each time.
As for `OCCN1C[C@H](O)[C@@H](O)[C@H](O)[C@@H]1CO`, the Potency result in test [1], in [3], in test [4], in test [11], in test [12] and in [5] was “inactive” each time. Further, the Potency entry in test [7] and in test [9] was “inactive” in each case.
`Cn1cnc2c(F)c(Nc3ccc(Br)cc3F)c(C(=O)NOCCO)cc21`: the Potency in test [1] was 372 nM (active); in [2], 18.7 nM (active); in test [11] it was 7.4 nM (active); in test [16], 66.2 nM (active). Moreover, the Potency entry in test [12] and in test [6] was “inactive” in each case.
With `CS(=O)(=O)N1CCc2c(-c3cnc(N)nc3)nc(N3CCOCC3)nc21`, the Potency in test [2] is 1480 nM (active); in test [10] it was 590 nM (active); in test [4] it was 105 nM (active); in test [11], 23.5 nM (active); in test [15], 935 nM (active); in test [5], 132 nM (active). Also, the Potency was 148 nM (active) in test [17], 20.9 nM (active) in test [7], 235 nM (active) in [8] and 209 nM (active) in [9].
`CON=C(C(=O)N[C@@H]1C(=O)N2C(C(=O)O)=C(CSC(=O)c3ccco3)CS[C@H]12)c1csc(N)n1`: the Potency entry in test [2], in test [10], in test [15], in test [16], in test [5] and in test [13] was “inactive” in each case. Further, the Potency in [4] is 16600 nM (active).
Turning to `c1ccc2c(Oc3nc(Nc4ccc(N5CCOCC5)cc4)c4ncn(C5CCCCC5)c4n3)cccc2c1`, the values for the Potency in [1] and in test [17] were 18700 nM (active) and 13200 nM (active), respectively. In addition, the Potency entry in [3], in [6] and in test [8] was “inactive” each time.
On to `Cc1noc(-c2ccc(CSCCC(=O)O)cc2)c1NC(=O)OC(C)c1ccccc1Cl` (stereo not given), for which the Potency result in test [1], in test [3], in test [11], in test [15], in test [5] and in test [6] was “inactive” in each case. In addition, the Potency result in test [7] and in [9] was “inactive” in each case.
The term viability denotes a read-out of living cells in per cent, often relative to untreated cells. With `CC(C)(C)[C@H](NC(=O)c1ccc(N)c(Cl)c1)C(=O)N1CCC[C@@H]1C(=O)N[C@H](C#N)CC(=O)O`, the viability, percent of control in test [1] is 130% [at 3.51 µM]. The results for the viability in test [3] and in test [13] were 116% [at 3.51 µM] and 103% [at 3.51 µM], respectively. In addition, the Potency in test [11] is 1050 nM (active). In [5], the viability (% of DMSO) was 125% [at 3.51 µM]. In addition, the values for the viability (% of control) in test [6], in test [8] and in [9] were 110% [at 3.51 µM], 120% [at 3.51 µM] and 128% [at 3.51 µM], respectively. Besides, the viability, % of control in test [7] is 122% [at 3.51 µM].
Consider `Cn1cc(C[C@@H](N)C(=O)O)c2ccccc21`, for which the Potency entry in test [1], in test [3], in test [4], in test [11], in test [5] and in [7] was “inactive” throughout. For the same compound, the Potency result in [13] and in [8] was “inactive” throughout. Besides, the results for the Potency in test [17] and in test [6] were 645 nM (active) and 115 nM (active), respectively.
Turning to `Cc1ccccc1C(=O)Nc1ccc(C(=O)N2CCCC(O)c3cc(Cl)ccc32)c(C)c1` (stereo not given), the Potency result in test [1], in test [3], in [15], in test [6], in [13] and in test [9] was “inactive” throughout. For the same compound, the results for the Potency in test [10] and in test [4] were 13200 nM (active) and 14800 nM (active), respectively.
With `CCOc1cc2ncc(C#N)c(Nc3ccc(OCc4ccccn4)c(Cl)c3)c2cc1NC(=O)C=CCN(C)C`, the Potency in test [14] is 418 nM (active); in test [2] it was 264 nM (active); in test [10], 5900 nM (active); in [4], 662 nM (active); in test [11], 264 nM (active); in [15], 5260 nM (active). Further, the Potency in test [12] is 264 nM (active); in test [16], 935 nM (active); in [5], 18700 nM (active); in test [7], 833 nM (active); in [8], 526 nM (active); in [9], 11800 nM (active).
